nsP2pro primary – Primary qHTS for inhibitors of NSP2Pro chikungunya virus (CHIKV) | FRET peptide cleavage, nsP2pro, fluorescence 1 h | hit rate 1.1% among 31,000 | Polyprotein P1234 (Chikungunya virus (strain S27-African prototype)), Q8JUX6 | Potency, µM (titrated, usually from 24.9 µM), actives largely listed as inhibitors; further: nearly all actives have a fitted effect of over 60% in size
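Purified recombinant nsP2pro (150 nM final) in 10 mM Tris-HCl pH 8.0 with 0.01% Tween 20 was preincubated 15 min at room temperature with compound (7 concentrations, up to 25 uM). FRET peptide 2 substrate (2.5 uM final) was then added; fluorescence was read after 1 h.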
CHIKV nsP2 cell – Secondary cell base assay for inhibitors of NSP2Pro Chikungunya virus (CHIKV). shares compounds with nsP2pro primary. cell-based CHIKV nsP2 protease reporter assay. Potency, µM (titrated, usually from 51.1 µM), usual class: inhibitors. hit rate 10% among 450; further: nearly all actives have a fitted effect of over 70% in size
CHIKV NSP2 FL – Selectivity profile for inhibitors of NSP2Pro chikungunya virus (CHIKV): Full length NSP2 enzyme counterscreen (CHIKV-NSP2); shares compounds with nsP2pro primary; Full-length CHIKV NSP2 protease enzymatic counterscreen; Potency, µM (top dose mostly 50.7 µM), actives largely listed as inhibitors; hit rate 39% among 410; AID 1964101, 2024; further: nearly all actives have a fitted effect of over 65% in size
Furin counterscr – Selectivity profile for inhibitors of NSP2Pro chikungunya virus (CHIKV): Human furin counterscreen. Potency, µM (series often up to 50.6 µM), usual class: inhibitors. AID 1964102, 2024. hit rate 6% among 410. Recombinant human furin enzymatic counterscreen, fluorogenic substrate. shares compounds with nsP2pro primary
NS23 peptide cs – Selectivity profile for inhibitors of NSP2Pro chikungunya virus (CHIKV): Endogenous NS2/3 peptide Counterscreen | Purified CHIKV nsP2 protease, endogenous NS2/3 peptide cleavage | hit rate 34% among 410 | shares compounds with nsP2pro primary | Potency, µM (series often up to 51 µM), usual class: inhibitors | AID 1964103, 2024; further: nearly all actives have a fitted effect of over 55% in size
Papain counter – Selectivity profile for inhibitors of NSP2Pro chikungunya virus (CHIKV): Papain Counterscreen | Potency, µM (series often up to 51 µM), most hits filed as inhibitors | hit rate 5% among 410 | AID 1964104, 2024 | purified papain protease activity, enzymatic inhibition | shares compounds with nsP2pro primary
nsP2pro conf qHTS – Confirmatory qHTS for inhibitors of NSP2Pro chikungunya virus (CHIKV); hit rate 43% among 410; shares compounds with nsP2pro primary; CHIKV nsP2 protease enzymatic activity, qHTS; Potency, µM (doses to about 25.5 µM), usual class: inhibitors; AID 1964105, 2024; further: nearly all actives have a fitted effect of over 75% in size
HCV NS3 counter – Selectivity profile for inhibitors of NSP2Pro chikungunya virus (CHIKV): NS34A-HCV Counterscreen; shares compounds with nsP2pro primary; HCV NS3/4A protease biochemical counterscreen; Potency, µM (series often up to 50.9 µM), usual class: inhibitors; hit rate 20% among 410; AID 1964106, 2024; further: nearly all actives have a fitted effect of over 55% in size
Numbers stand for hits; . = inactive; ? = inconclusive. The full list was thinned out, with hits kept by preference. The call rests on the fitted dose curve.

SMILES | nsP2pro primary | others
Cc1ccccc1C(=O)N1CCc2cc(-c3cccc(NC(=O)Cc4ccc5c(c4)OCO5)c3)ccc21 | .
COc1ccc2c(c1)C=C1Cn3c-2c(C2CCCCC2)c2ccc(cc23)C(=O)NS(=O)(=O)N(C)CCOCCN(C)C1=O | .
O=C(c1cc(-c2ccco2)[nH]n1)N1CCC(n2cnc3ccccc32)C1 (stereo not given) | 0.71µM | CHIKV nsP2 cell=?;CHIKV NSP2 FL=7.3µM;Furin counterscr=.;NS23 peptide cs=?;Papain counter=.;nsP2pro conf qHTS=?;HCV NS3 counter=3.3µM
C=C(C)C(=O)O[C@H]1[C@H]2C(=C)C(=O)O[C@@H]2C[C@@H](C)[C@@H]2O[C@@H]2C(=O)[C@](C)(O)[C@@H]1OC(=O)C(=C)C | .
O=C(Nc1ccc(Cl)c(-c2nc3cc(Cl)ccc3o2)c1)c1cc([N+](=O)[O-])ccc1N1CCOCC1 | .
Cc1cc(C)nc(NC(=S)N2CCN(c3cc(Cl)cc(Cl)c3)CC2)c1 | .
CC(=O)N1CCN(C(=O)c2cc(-c3ccc(F)cc3)c3nncn3n2)CC1 | .
CCc1cccc(CC)c1OCc1cc(C2Nc3ccccc3C(=O)N2Cc2ccco2)ccc1OC (stereo not given) | .
CC[C@H](N)C(=O)O | .
COCCC1(NS(=O)(=O)N(C)C)CCN(S(C)(=O)=O)CC1 | .
C=C1C[C@]23C[C@H]1CC[C@H]2[C@@]12CC[C@H](O)[C@@](C)(C(=O)O1)[C@H]2[C@@H]3C(=O)O | .
O=C(CCC1CCCC1)N1CC(N(Cc2ccccn2)C(=O)Nc2ccccc2)C1 | .
Cc1ccnc(NC(=S)NCCNc2cccc(C(F)(F)F)c2)c1 | .
O=C(c1ccc(-c2ccco2)cc1)N1CCOC(c2ccccc2)C1 (stereo not given) | 7.9µM | CHIKV nsP2 cell=?;CHIKV NSP2 FL=10µM;Furin counterscr=.;NS23 peptide cs=?;Papain counter=.;nsP2pro conf qHTS=9µM;HCV NS3 counter=.
Cc1cnc(-c2ccccc2C(C)C)nc1N(C)Cc1ccc(-c2cccnc2)cc1 | .
CC1=C(c2ccc(C)c(C)c2)S(=O)(=O)N=C1N1CCC(C(=O)Nc2ccc(Cl)cc2)CC1 | .
CC1CCCC(C)N1C(=O)c1ccc2nc(-c3cccnc3)oc2c1 (stereo not given) | .
CN1CC(O)c2cc(N=NC(=N)N)c(O)cc21 (stereo not given) | .
FC(F)(F)c1cc(N2CCN(C(=S)Nc3cc(Cl)ccn3)CC2)cc(C(F)(F)F)c1 | .
CC(=O)c1ccc(-n2c(CCC(=O)O)ccc2-c2cccs2)cc1 | .

Screens from PubChem BioAssay.
